# PubChem BioAssay (Tox21)
# Results filed as inconclusive are left out. Unmarked numbers belong to inactive results. Calls follow the shape of the full dose curve. Positions of bridges follow the written chain, without caps; N, C: chain ends. Non-standard residues stand in square brackets, D forms with d. Residues, ends and D or L forms follow the SMILES beside them. hArg = N=C(N)NCCCC[C@H](N)C(=O)O; Mpa = O=C(O)CCS
# Experiment: qHTS assay to identify small molecule agonists of the hypoxia (HIF-1) signaling pathway - cell viability counter screen (AID 1224844); also: nearly all actives have a fitted effect of over 50% in size
# Conditions: HRE-bla ME-180 viability, CellTiter-Glo luminescence, 17 h; series mostly up to 76.8 µM; activity change, negative = cytotoxicity: at the top concentration
# From the text: National Center for Advancing Translational Sciences [NCATS]
# NIH Chemical Genomics Center [NCGC]
# U.S. Environmental Protection Agency [EPA]
# National Institutes of Environmental Health Sciences [NIEHS]
# National Toxicology Program [NTP]
# U.S. Food and Drug Administration [FDA]
# Hypoxia-inducible factor-1 (HIF-1) is the major hypoxia-regulated transcription factor that controls cellular responses to low oxygen concentration. HIF-1 is composed of two subunits: hypoxia responsive HIF-1-alpha and constitutively expressed HIF-1-beta, which is also known as aryl hydrocarbon receptor nuclear translocator. During hypoxic conditions, HIF-1-alpha heterodimerizes with HIF-1-beta and translocates into the nucleus where the HIF-1 complex binds to the hypoxia-response element (HRE) and activates expression of target genes such as VEGF (vascular endothelial growth factor). The HIF-1 pathway is essential to normal growth and development, and is involved in the pathophysiology of cancer, inflammation, and ischemia.
# Using a beta-lactamase reporter-gene under control of the hypoxia response element, a cell-based assay [CellSensor(TM) HRE-bla ME-180 from Life Technologies, Carlsbad, CA] was used to measure hypoxia-induced signaling. Tox21 10K library compounds were measured for their ability to induce the reporter gene activity. The cytotoxicity of the Tox21 compound library against HRE-bla ME-180 cell line was tested in parallel by measuring cell viability using CellTiter-Glo assay (Promega, Madison, WI) in the same assay wells.
# Tox21 Assay Protocol Summary:
# HRE-bla ME-180 cells were dispensed at 2,000 cells per well in 6 uL of assay medium containing 0.5% dialyzed FBS into black wall/clear-bottom 1536-well plates using a Multidrop Combi (Thermo Scientific, Waltham, MA) dispenser. After the assay plates were incubated at 37C and 5% CO2 for 5 hrs, 23 nL of compounds dissolved in DMSO, positive controls or DMSO only was transferred to each well of the assay plate using a Pintool station (Kalypsys, San Diego, CA). The assay plates were incubated at 37C and 5% CO2 for 17 hrs. One uL of LiveBLAzerTM B/G FRET substrate (CCF4-AM) (Life Technologies) was added to each well using a Flying Reagent Dispenser (FRD, Aurora Discovery, San Diego, CA). After 2 hr incubation at room temperature, fluorescence intensity (405 nm excitation, 460 nm and 530 nm emissions) was measured using an Envision plate reader (PerkinElmer, Shelton, CT). For cytotoxicity, 4 ul/well of CellTiter-Glo reagent was added into the assay plates using an FRD. After 30 min incubation at room temperature, the luminescence intensity was measured using a ViewLux plate reader (PerkinElmer).
# % is scaled to controls: 0 for no effect and ±100 for the full control effect.
row,Structure (SMILES),"activity change, negative = cytotoxicity"
1,C=CCCCCCCCC,6.03%
2,CC(=O)CCc1ccc(OC(C)=O)cc1,-12%
3,CCC(C(=O)OCCN1CCOC(c2ccccc2)C1C)c1ccccc1 (stereo not given),0.358% [at 35.3 µM]
4,CN(C)CCN(C)CCO,0.208%
5,NC(=O)[C@@H]1CSSCCC(=O)N[C@@H](CCCCN=C(N)N)C(=O)NCC(=O)N[C@@H](CC(=O)O)C(=O)N[C@@H](Cc2c[nH]c3ccccc23)C(=O)N2CCC[C@H]2C(=O)N1 ([Mpa][hArg]GDWPC-NH2; disulfide 1-7),7.5% [at 35.3 µM]
6,C/C(CC(C)C)=N\O,3.68%
7,CC1CCc2c(N3CCC(O)CC3)c(F)cc3c(=O)c(C(=O)O)cn1c23 (stereo not given),0.543% [at 35.3 µM]
8,CCCCCCCCCCCCCCCCCCOCCO,16.8% [at 15.8 µM]
9,CCCCCCCCCOC(=O)CCCCC(=O)OCCCCCCC,5.51%
10,NCC1(Cc2noc(=O)[nH]2)CCCCC1,-0.76%
11,COP(=O)(O)OP(=O)(O)OC,4.86%
12,O=C(NCN1CCOCC1)c1cnccn1,0.527% [at 35.3 µM]
13,CC1=C(C(=O)O)N2C(=O)[C@@H](NC(=O)[C@H](N)C3=CCC=CC3)[C@H]2SC1,0.857% [at 35.3 µM]
14,CC(C)=CCC/C(C)=C/COC=O,7.64%
15,CC1=C(O)C(=O)C(C)O1 (stereo not given),0.11%
16,O=C1OCCO1,7.04%
17,Cn1c(=O)c2c(ncn2CCO)n(C)c1=O,-0.788% [at 35.3 µM]
18,C[Si]1(C)O[Si](C)(C)O[Si](C)(C)O[Si](C)(C)O[Si](C)(C)O1,15%
19,CN(C)CCCCl,-4.3%
20,O=C1CCC(=O)N1Cl,-5.76%

row,Structure (SMILES),"activity change, negative = cytotoxicity"
1,CC(C)c1ccc(C=O)cc1,4.19%
2,C=CC(=O)CCCCC,-0.221%
3,Cc1ccc(C)c([N+](=O)[O-])c1,-4.32%
4,C=CCN1C[C@H](C(=O)N(CCCN(C)C)C(=O)NCC)C[C@@H]2c3cccc4[nH]cc(c34)C[C@H]21,0.645% [at 35.3 µM]
5,C=CCOC(=O)CCCCCC,15.3%
6,CCCCOC(=O)[C@H](C)O,10.2%
7,Cc1cccc(Cl)c1,3.44%
8,CO[Si](CCCn1c(=O)n(CCC[Si](OC)(OC)OC)c(=O)n(CCC[Si](OC)(OC)OC)c1=O)(OC)OC,6.69% [at 35.3 µM]
9,COC(=O)c1ccccc1C(=O)O,-0.749%
10,COc1cc2c(cc1OC)CN(C(=O)[C@H](C)N[C@@H](CCc1ccccc1)C(=O)O)[C@H](C(=O)O)C2,6.82% [at 35.3 µM]
11,Cc1ccc2c(c1)C(=O)c1ccccc1C2=O,2.55%
12,Fc1ccccc1,6.22%
13,CSc1cnccn1,8.64%
14,COc1ccc(CCO)cc1,10.8%
15,CCC(=O)c1c(O)cc(O)cc1O,5.86% [at 35.3 µM]
16,Cc1ncc([N+](=O)[O-])n1CC(C)O (stereo not given),6.91% [at 35.3 µM]
17,CC(=O)C(C)O (stereo not given),0.0336%
18,O=C(O)CNC(=O)CNC(=O)CNC(=O)CSC(=O)c1ccccc1,5.9% [at 35.3 µM]
19,Cc1cc(C)c(C(=O)O)c(C)c1,-0.0024%
20,CO[C@@]1(NC(=O)Cc2cccs2)C(=O)N2C(C(=O)O)=C(COC(N)=O)CS[C@@H]21,-3.11% [at 35.3 µM]
